In all, about 16,000 sequences were measured (“rpm ratio (pull-down/input)”: median about 0.5, highest 2% from about 5.5 on). For the sample, the highest values were picked, then their nearest neighbours and some sequences at random.

The test concerns the target T1, MBP-FoxP3dN (Mus musculus, UniProt Q99JB6 188-423).
T1 sequence: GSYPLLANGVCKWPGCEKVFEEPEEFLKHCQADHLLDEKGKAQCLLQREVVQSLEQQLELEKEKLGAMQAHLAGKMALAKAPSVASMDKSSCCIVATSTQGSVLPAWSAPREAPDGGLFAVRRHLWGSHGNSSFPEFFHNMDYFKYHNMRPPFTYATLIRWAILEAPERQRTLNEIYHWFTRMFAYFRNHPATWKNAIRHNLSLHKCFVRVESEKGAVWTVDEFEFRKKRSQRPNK
Nature of the test: PD-seq (MBP pull-down with sequencing); 20 mM Tris-HCl pH 7.5, 100 mM NaCl, 1.5 mM MgCl2, 0.4 uM protein, 0.1 uM dsDNA library, 30 min, room temperature, amylose pull-down; high values mean tight binding. To be noted: protein: recombinant; tags: His6-MBP; chain copies: 2; dsDNA, one strand shown. The essentials: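 Amylose resin was used to capture complexes formed during 30 min at room temperature in Tris pH 7.5 buffer with NaCl and MgCl2 between 0.4 µM His6-MBP-tagged mouse FoxP3 or FoxP1 fragment lacking the N-terminus, expressed in E. coli, and 0.1 µM Klenow-filled double-stranded degenerate DNA library. After three washes, the DNA was released with proteinase K, barcoded by PCR and sequenced on Illumina. Binding is pooled-replicate reads-per-million enrichment, pull-down over input.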
For the sequence “GATGATTGTTCTCCCAGCTGATGAATTGCAGTGCTCGAGTAAACAAATTTTCCTAATCTTTCTGTTCAAGCGCCATCTAC”, the binding signal is 0.811 RPM ratio (pull-down/input).

Consider “GATGATTGTTCTCCCAGCTGATGAATTTTTCAACTCGAGTAAACAAATTTTCCTAATCTTTCTGTTCAAGCGCCATCTAC”, for which the binding signal was 0.287 RPM ratio (pull-down/input). Regarding “GATGATTGTTCTCCCAGCTGATGAATTGAGACTATCGAGTAAACAAATTTTCCTAATCTTTCTGTTCAAGCGCCATCTAC”, the binding signal is 0.692 RPM ratio (pull-down/input).

Consider “GATGATTGTTCTCCCAGCTGATGAATTCTTCTGCTCGAGTAAACAAATTTTCCTAATCTTTCTGTTCAAGCGCCATCTAC”, for which the binding signal is 0.236 RPM ratio (pull-down/input). With “GATGATTGTTCTCCCAGCTGATGAATTTGCAGTATCGAGTAAACAAATTTTCCTAATCTTTCTGTTCAAGCGCCATCTAC” the figure was 1.49 RPM ratio (pull-down/input). Take “GATGATTGTTCTCCCAGCTGATGAATTTGGACTGTCGAGTAAACAAATTTTCCTAATCTTTCTGTTCAAGCGCCATCTAC”: the binding signal was 0.82 RPM ratio (pull-down/input). Take “GATGATTGTTCTCCCAGCTGATGAATTTAGCCCGTCGAGTAAACAAATTTTCCTAATCTTTCTGTTCAAGCGCCATCTAC”: the binding signal is 1.59 RPM ratio (pull-down/input). The figure for “GATGATTGTTCTCCCAGCTGATGAATTTGCCGCATCGAGTAAACAAATTTTCCTAATCTTTCTGTTCAAGCGCCATCTAC” is 1.35 RPM ratio (pull-down/input); for “GATGATTGTTCTCCCAGCTGATGAATTTGCAAATTCGAGTAAACAAATTTTCCTAATCTTTCTGTTCAAGCGCCATCTAC” it is 0.496 RPM ratio (pull-down/input); for “GATGATTGTTCTCCCAGCTGATGAATTTTTGCTTTCGAGTAAACAAATTTTCCTAATCTTTCTGTTCAAGCGCCATCTAC” it is 0.978 RPM ratio (pull-down/input). As for “GATGATTGTTCTCCCAGCTGATGAATTAAACCTTTCGAGTAAACAAATTTTCCTAATCTTTCTGTTCAAGCGCCATCTAC”, the binding signal was 0.318 RPM ratio (pull-down/input).

Turning to “GATGATTGTTCTCCCAGCTGATGAATTGGGCAGCTCGAGTAAACAAATTTTCCTAATCTTTCTGTTCAAGCGCCATCTAC”, the binding signal is 0.963 RPM ratio (pull-down/input). Turning to “GATGATTGTTCTCCCAGCTGATGAATTTGTTATGTCGAGTAAACAAATTTTCCTAATCTTTCTGTTCAAGCGCCATCTAC”, the binding signal was 6.84 RPM ratio (pull-down/input). Take “GATGATTGTTCTCCCAGCTGATGAATTTAATCAATCGAGTAAACAAATTTTCCTAATCTTTCTGTTCAAGCGCCATCTAC”: the binding signal is 0.269 RPM ratio (pull-down/input). The figure for “GATGATTGTTCTCCCAGCTGATGAATTTATGGAGTCGAGTAAACAAATTTTCCTAATCTTTCTGTTCAAGCGCCATCTAC” is 0.454 RPM ratio (pull-down/input). For “GATGATTGTTCTCCCAGCTGATGAATTCTTTACGTCGAGTAAACAAATTTTCCTAATCTTTCTGTTCAAGCGCCATCTAC”, the binding signal was 0.372 RPM ratio (pull-down/input). Consider “GATGATTGTTCTCCCAGCTGATGAATTTTGCATGTCGAGTAAACAAATTTTCCTAATCTTTCTGTTCAAGCGCCATCTAC”, for which the binding signal was 6.69 RPM ratio (pull-down/input). As to “GATGATTGTTCTCCCAGCTGATGAATTTTTGGAGTCGAGTAAACAAATTTTCCTAATCTTTCTGTTCAAGCGCCATCTAC”, the binding signal was 0.23 RPM ratio (pull-down/input). As to “GATGATTGTTCTCCCAGCTGATGAATTTTCTCGCTCGAGTAAACAAATTTTCCTAATCTTTCTGTTCAAGCGCCATCTAC”, the binding signal was 0.241 RPM ratio (pull-down/input). With “GATGATTGTTCTCCCAGCTGATGAATTTCCATTTTCGAGTAAACAAATTTTCCTAATCTTTCTGTTCAAGCGCCATCTAC”, the binding signal was 0.295 RPM ratio (pull-down/input). Take “GATGATTGTTCTCCCAGCTGATGAATTCACGGTTTCGAGTAAACAAATTTTCCTAATCTTTCTGTTCAAGCGCCATCTAC”: the binding signal is 0.47 RPM ratio (pull-down/input). With “GATGATTGTTCTCCCAGCTGATGAATTGATTTGATCGAGTAAACAAATTTTCCTAATCTTTCTGTTCAAGCGCCATCTAC”, the binding signal was 0.64 RPM ratio (pull-down/input). As for “GATGATTGTTCTCCCAGCTGATGAATTTAGCATTTCGAGTAAACAAATTTTCCTAATCTTTCTGTTCAAGCGCCATCTAC”, the binding signal is 6.35 RPM ratio (pull-down/input).

For “GATGATTGTTCTCCCAGCTGATGAATTCCTTGCATCGAGTAAACAAATTTTCCTAATCTTTCTGTTCAAGCGCCATCTAC”, the binding signal is 0.828 RPM ratio (pull-down/input). With “GATGATTGTTCTCCCAGCTGATGAATTGTACTTTTCGAGTAAACAAATTTTCCTAATCTTTCTGTTCAAGCGCCATCTAC”, the binding signal is 0.551 RPM ratio (pull-down/input). Turning to “GATGATTGTTCTCCCAGCTGATGAATTGTCATTTTCGAGTAAACAAATTTTCCTAATCTTTCTGTTCAAGCGCCATCTAC”, the binding signal was 0.999 RPM ratio (pull-down/input). On to “GATGATTGTTCTCCCAGCTGATGAATTCATTGAATCGAGTAAACAAATTTTCCTAATCTTTCTGTTCAAGCGCCATCTAC”, for which the binding signal was 0.267 RPM ratio (pull-down/input). As for “GATGATTGTTCTCCCAGCTGATGAATTTTCTTTATCGAGTAAACAAATTTTCCTAATCTTTCTGTTCAAGCGCCATCTAC”, the binding signal was 1.27 RPM ratio (pull-down/input).

In the case of “GATGATTGTTCTCCCAGCTGATGAATTGTCGTGTTCGAGTAAACAAATTTTCCTAATCTTTCTGTTCAAGCGCCATCTAC”, the binding signal is 0.915 RPM ratio (pull-down/input).

With “GATGATTGTTCTCCCAGCTGATGAATTTCGGAGGTCGAGTAAACAAATTTTCCTAATCTTTCTGTTCAAGCGCCATCTAC”, the binding signal is 0.25 RPM ratio (pull-down/input). The figure for “GATGATTGTTCTCCCAGCTGATGAATTCTGTTTATCGAGTAAACAAATTTTCCTAATCTTTCTGTTCAAGCGCCATCTAC” is 7.92 RPM ratio (pull-down/input).

Take “GATGATTGTTCTCCCAGCTGATGAATTCGCGGCATCGAGTAAACAAATTTTCCTAATCTTTCTGTTCAAGCGCCATCTAC”: the binding signal was 0.76 RPM ratio (pull-down/input).

With “GATGATTGTTCTCCCAGCTGATGAATTGCGCCTTTCGAGTAAACAAATTTTCCTAATCTTTCTGTTCAAGCGCCATCTAC”, the binding signal is 6.82 RPM ratio (pull-down/input). The figure for “GATGATTGTTCTCCCAGCTGATGAATTGCTACCGTCGAGTAAACAAATTTTCCTAATCTTTCTGTTCAAGCGCCATCTAC” is 0.615 RPM ratio (pull-down/input); for “GATGATTGTTCTCCCAGCTGATGAATTGTTTGCGTCGAGTAAACAAATTTTCCTAATCTTTCTGTTCAAGCGCCATCTAC” it is 6.41 RPM ratio (pull-down/input); for “GATGATTGTTCTCCCAGCTGATGAATTGCTTTTGTCGAGTAAACAAATTTTCCTAATCTTTCTGTTCAAGCGCCATCTAC” it is 1.51 RPM ratio (pull-down/input). With “GATGATTGTTCTCCCAGCTGATGAATTTGCATCCTCGAGTAAACAAATTTTCCTAATCTTTCTGTTCAAGCGCCATCTAC” the figure was 7.55 RPM ratio (pull-down/input); with “GATGATTGTTCTCCCAGCTGATGAATTTTATTATTCGAGTAAACAAATTTTCCTAATCTTTCTGTTCAAGCGCCATCTAC”, 5.53 RPM ratio (pull-down/input); with “GATGATTGTTCTCCCAGCTGATGAATTTTGGTCGTCGAGTAAACAAATTTTCCTAATCTTTCTGTTCAAGCGCCATCTAC”, 0.496 RPM ratio (pull-down/input). Regarding “GATGATTGTTCTCCCAGCTGATGAATTAGTACAGTCGAGTAAACAAATTTTCCTAATCTTTCTGTTCAAGCGCCATCTAC”, the binding signal is 0.484 RPM ratio (pull-down/input).
